From ChEMBL document CHEMBL3433997, “St. Jude Leishmania screening dataset” (2016)

How the values were obtained:
Format in all cases: functional
[1] = target: Solute carrier family 2, facilitated glucose transporter member 1 (Homo sapiens) (UniProt P11166); assay: ST_JUDE_LEISH: Cytotoxicity at 2uM final concentration against transgenic Leishmania Mexicana promastigotes LmGLUT1 that are glucose transport deficient and complemented with the human glucose transporter GLUT1. Activity is measured by DNA content using SYBR green in vitro
[2] = target: Hexose transporter 1 (Plasmodium falciparum) (UniProt O97467); assay: ST_JUDE_LEISH: Cytotoxicity at 2uM final concentration against transgenic Leishmania Mexicana promastigotes LmPfHT that are glucose transport deficient and complemented with the Plasmodium falciparum hexose transporter. Activity is measured by DNA content using SYBR green in vitro
[3] = target: Glucose transporter (Leishmania mexicana) (UniProt O61059); assay: ST_JUDE_LEISH: Cytotoxicity at 2uM final concentration against transgenic Leishmania Mexicana promastigotes LmGT2 that are glucose transport deficient and complemented with the L. Mexicana glucose transporter 2. Activity is measured by DNA content using SYBR green in vitro

Chain of Solute carrier family 2, facilitated glucose transporter member 1 (Homo sapiens) (P11166 whole entry): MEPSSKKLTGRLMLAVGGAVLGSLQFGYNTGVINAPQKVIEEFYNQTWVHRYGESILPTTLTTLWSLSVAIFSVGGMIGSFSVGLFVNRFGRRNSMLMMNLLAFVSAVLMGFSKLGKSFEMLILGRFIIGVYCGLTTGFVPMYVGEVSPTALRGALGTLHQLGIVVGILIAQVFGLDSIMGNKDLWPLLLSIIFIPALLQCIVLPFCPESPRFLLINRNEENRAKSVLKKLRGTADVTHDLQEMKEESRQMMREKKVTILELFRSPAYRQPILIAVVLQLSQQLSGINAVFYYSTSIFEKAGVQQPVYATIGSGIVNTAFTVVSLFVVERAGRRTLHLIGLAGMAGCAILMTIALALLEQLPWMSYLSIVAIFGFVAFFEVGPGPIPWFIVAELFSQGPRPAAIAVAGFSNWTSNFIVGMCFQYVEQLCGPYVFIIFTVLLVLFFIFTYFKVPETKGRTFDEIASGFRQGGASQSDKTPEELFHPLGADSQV

In the case of `CCCCCCN1CCCN(Cc2ccc(C(=O)Nc3ccc(Cl)cc3)cc2)CC1`, the inhibition [1] is reported as 12.3%, the inhibition [2] is reported as 13.8% and the inhibition [3] is reported as 12.5%.

Work on `O=C(Nc1cccc(CN2CCCN(Cc3ccc4c(c3)OCO4)CC2)c1)c1cc2ccccc2s1` yielded an inhibition [1] of -0.41%, an inhibition [2] of -0.3% and an inhibition [3] of -3.63%.

`CCN(CC)CCCOC(=O)c1ccc2c(c1)-c1ccc(C(=O)OCCCN(CC)CC)c3cccc-2c13` showed an inhibition [1] of 6.8%, an inhibition [2] of 3.93% and an inhibition [3] of 4.24%.

In the case of `c1ccc(COc2ccc(C3CCCCC3)cc2)nc1`, the inhibition [1] is reported as 0.38%, the inhibition [2] is reported as 2.32% and the inhibition [3] is reported as 2.1%.

In the case of `CNC(=O)CNC(=O)COc1cccc2ccccc12`, the inhibition [1] is reported as 2.49%, the inhibition [2] is reported as 1.21% and the inhibition [3] is reported as 2.7%.

`O=[N+]([O-])c1cccc(CNCC2CCC(CNCc3cccc([N+](=O)[O-])c3)CC2)c1` (stereo unspecified) was tested, and the inhibition [1] was 2.25%, the inhibition [2] was -2.59% and the inhibition [3] was 1.26%.

`Clc1ccccc1CNc1noc(-c2sccc2Br)n1` gave an inhibition [1] of 0.33%, an inhibition [2] of 2.84% and an inhibition [3] of 1.17%.

Compound `CCc1cccc(-c2cc(N)n(C)c3nc(N)nc(=O)c2-3)c1` has an inhibition [1] of -0.01%, an inhibition [2] of 0.41% and an inhibition [3] of -1.13%.

In the case of `Cc1cc(N2CCCCC2)nc2ccc(NC(=O)c3cccc([N+](=O)[O-])c3)cc12`, the inhibition [1] is reported as 4.97%, the inhibition [2] is reported as 4.4% and the inhibition [3] is reported as 6.58%.

`CC(C)(C)c1ccc(CN2CCC(CNC(=O)c3cc(-c4ccccc4F)cs3)C2)cc1` (stereo unspecified) was tested, and the inhibition [1] was -1.08%, the inhibition [2] was -2.3% and the inhibition [3] was 0.9%.

In the case of `CC(C)(C)[C@@H](Nc1ccc(C#N)c2ccccc12)C(=O)NC1(Cc2ccc(O)cc2)CCCC1`, the inhibition [1] is reported as 0.1%, the inhibition [2] is reported as -0.5% and the inhibition [3] is reported as 0.41%.

Work on `COC(=O)c1ccc2nc(-c3ccc(C(=O)NC4CCN(Cc5ccccc5)CC4)s3)[nH]c2c1` yielded an inhibition [1] of 6.63%, an inhibition [2] of 10.5% and an inhibition [3] of 8.06%.

Work on `Oc1ccc(CCNCCCCCCNCCc2ccc(Br)cc2)cc1O` yielded an inhibition [1] of 3.51%, an inhibition [2] of 2.35% and an inhibition [3] of 0.85%.

`Clc1ccc(CNCC2CCN(CC3CCCCC3)CC2)cc1Cl` was tested, and the inhibition [1] was -1.58%, the inhibition [2] was 0.7% and the inhibition [3] was 0.64%.

`O=C(Nc1cccc(-c2nn3ccccc3c2-c2ccnc(Nc3ccccc3)n2)c1)c1c(F)cccc1F` gave an inhibition [1] of 0.96%, an inhibition [2] of 5.19% and an inhibition [3] of 1.51%.

For `CC(CON1C(N)=NC(N)=NC1(C)C)Cc1ccc(Cl)cc1Cl` (stereo unspecified), the inhibition [1] was -0.6%, the inhibition [2] was -1.29% and the inhibition [3] was -0.29%.

Compound `Oc1ccc(CCNc2nc(NCCCOc3cccc(CN4CCCCC4)c3Cl)nc(N3CCNCC3)n2)cc1` has an inhibition [1] of 3.62%, an inhibition [2] of 1.93% and an inhibition [3] of 3.74%.

`O=C(CNC(=O)c1ccc(O)cc1)Nc1cccc(-c2cccc(-c3nc4cc(C(F)(F)F)ccc4[nH]3)c2)c1` was tested, and the inhibition [1] was 3.81%, the inhibition [2] was 4.39% and the inhibition [3] was 2.15%.

`C=C1C(C(=O)OCC)=CN(CC)c2cc(O[C@H]3CCN(C(=O)OC(C)(C)C)C3)ccc21` gave an inhibition [1] of 2.71%, an inhibition [2] of 2.53% and an inhibition [3] of -2.32%.

`CS(=O)(=O)Nc1ccc2[nH]cc(C3CCN(CC(O)C4CCN(C(=O)/C=C/c5ccc(Cl)c(Cl)c5)CC4)CC3)c2c1` (stereo unspecified) showed an inhibition [1] of 4.85%, an inhibition [2] of 2.94% and an inhibition [3] of 3.3%.

`O=C(NC1CCN(CC2(c3ccccc3F)CCCC2)CC1)c1cc[nH]n1` was tested, and the inhibition [1] was 4.33%, the inhibition [2] was 1.54% and the inhibition [3] was 1.89%.

For `c1ccc2c(c1)CN(Cc1ccsc1)CC1(CCN(Cc3c[nH]c4cnccc34)CC1)O2`, the inhibition [1] was 4.5%, the inhibition [2] was 3.19% and the inhibition [3] was 6.86%.
